Some test systems named below: NCI-H23 lung; NCI-H226 lung; NCI-H322M lung; HOP-62 NSCLC; NCI-H460 lung; NCI-H522 lung; A549/ATCC NSCLC; 786-0 renal; COLO 205 colon; DU-145 prostate; K-562 leukemia; MALME-3M melanoma; MDA-MB-231 breast; RXF 393 renal; SF-268 CNS; SF-295 CNS; SF-539 CNS; UACC-257 melanoma; M14 melanoma.
What all share (test): NCI-60 one-dose screen, 48 h (100 = growth as untreated, 0 = no growth, -100 = all killed)
Common to all, as to conditions: 10 µM unless noted

Compounds without any hit were thinned out: in the full panel of roughly 83,000, 20% have a hit.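 Method: cells in 96-well plates; compound added at one concentration; 48 h incubation; percent growth measured; values under 10 scored active.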 Unmarked numbers belong to inactive results. Activity calls are given as the source filed them.

In the case of `Brc1ccc(N/N=C/c2c[nH]c3ccc(Br)cc23)nc1`, the growth is -58.2% (active) in the experiment with NCI-H23 lung; 3.09% (active) in the experiment with NCI-H226 lung; 17.6% in the experiment with NCI-H322M lung; -16.7% (active) in the experiment on HOP-62 NSCLC; -75.3% (active) in the experiment with NCI-H460 lung; -55.5% (active) with NCI-H522 lung. Besides, the growth was 0.0958% (active) with A549/ATCC NSCLC; -23.8% (active) with 786-0 renal; -89.1% (active) in the experiment with COLO 205 colon; 15.6% with DU-145 prostate; -33.1% (active) with K-562 leukemia; -57.4% (active) in the experiment with MALME-3M melanoma. The growth with MDA-MB-231 breast is -63.5% (active); in the experiment with RXF 393 renal, -22.9% (active); in the experiment on SF-268 CNS it was 10.5%; in the experiment on SF-295 CNS, -78.3% (active); in the experiment on SF-539 CNS, -41.5% (active); in the experiment with UACC-257 melanoma it was 7.1% (active). Besides, the growth in the experiment on M14 melanoma is -71.3% (active).

As for `Cc1nc(Nc2ncc(C(=O)Nc3c(C)cccc3Cl)s2)cc(N2CCN(CCCNC(=O)COc3ccc(C4CCC(=O)NC4=O)cc3)CC2)n1` (configuration not stated), the growth in the experiment on NCI-H23 lung is 68.8%; in the experiment with NCI-H226 lung, 68.5%; in the experiment with NCI-H322M lung, 20.8%; with HOP-62 NSCLC, 35.4%; with NCI-H460 lung, 95.8%; in the experiment with NCI-H522 lung, 17%. In addition, the growth was 33.4% with A549/ATCC NSCLC; 14.4% in the experiment with 786-0 renal; 10.3% in the experiment with COLO 205 colon; 41.9% in the experiment on DU-145 prostate; 9.96% (active) in the experiment on K-562 leukemia; 91.6% in the experiment on MALME-3M melanoma. The growth is -4.03% (active) with MDA-MB-231 breast; -51.2% (active) in the experiment on RXF 393 renal; 43.6% in the experiment with SF-268 CNS; 48.3% with SF-295 CNS; 7.74% (active) in the experiment with SF-539 CNS; 77.9% with UACC-257 melanoma. For the same molecule, in the experiment on M14 melanoma, the growth was 60.2%.

`O=c1oc2ccccc2cc1-c1csc(N2N=C(c3ccccc3)CC2c2ccc(N3CCOCC3)cc2)n1` (configuration not stated): the growth in the experiment with NCI-H23 lung was 95.9%; with NCI-H226 lung it was 94.6%; in the experiment on NCI-H322M lung, 120%; in the experiment on HOP-62 NSCLC, 106%; in the experiment with NCI-H460 lung, 107%; in the experiment with NCI-H522 lung it was 101%. The growth in the experiment with A549/ATCC NSCLC is 114%; in the experiment with 786-0 renal, 118%; in the experiment on COLO 205 colon it was 118%; in the experiment on DU-145 prostate, 113%; in the experiment on K-562 leukemia, 107%; in the experiment with MALME-3M melanoma, 116%. Moreover, the growth was 90.3% in the experiment with MDA-MB-231 breast; 112% in the experiment on RXF 393 renal; 127% in the experiment with SF-268 CNS; 105% in the experiment on SF-295 CNS; 100% in the experiment on SF-539 CNS; 119% with UACC-257 melanoma. Moreover, the growth in the experiment with M14 melanoma is 103%.

As to `CCOC(=O)/C=C/c1cccc2c1C(=O)NC(C)(c1cc3cc(Cl)ccc3oc1=O)N2` (configuration not stated), the growth with NCI-H23 lung was 50.9%; in the experiment on NCI-H226 lung, 46.1%; in the experiment on NCI-H322M lung, 56.4%; with HOP-62 NSCLC it was 55.7%; in the experiment with NCI-H460 lung it was 47.4%; with NCI-H522 lung it was 33.8%. For the same molecule, the growth in the experiment on A549/ATCC NSCLC was 47.2%; in the experiment on 786-0 renal it was 31.4%; in the experiment on COLO 205 colon it was 31.7%; in the experiment with DU-145 prostate, 37.7%; with K-562 leukemia, 19%; in the experiment on MALME-3M melanoma it was 32.7%. The growth was 32.1% in the experiment with MDA-MB-231 breast; -1.81% (active) in the experiment on RXF 393 renal; 45.5% in the experiment with SF-268 CNS; 19.3% with SF-295 CNS; 38.5% with SF-539 CNS; 44.3% in the experiment on UACC-257 melanoma. The growth in the experiment with M14 melanoma is 22.3%.

In the case of `CCCSc1nc(Nc2ccc(S(N)(=O)=O)cc2)c(C#N)c(-c2cc(OC)c(OC)c(OC)c2)n1`, the growth with NCI-H23 lung was 43.4%; in the experiment on NCI-H226 lung it was 32.7%; in the experiment with NCI-H322M lung it was 51.7%; with HOP-62 NSCLC, 32.5%; in the experiment on NCI-H460 lung, 16.5%; with NCI-H522 lung it was 18.2%. Also, the growth was 17.9% in the experiment on A549/ATCC NSCLC; 41.5% in the experiment with 786-0 renal; 8.62% (active) in the experiment on COLO 205 colon; 26.2% with DU-145 prostate; 2.89% (active) with K-562 leukemia; -2.83% (active) in the experiment with MALME-3M melanoma. The growth with MDA-MB-231 breast is 43.9%; in the experiment with RXF 393 renal, -2.49% (active); in the experiment on SF-268 CNS it was 45.2%; in the experiment on SF-295 CNS, 14.1%; with SF-539 CNS it was 37%; in the experiment on UACC-257 melanoma it was 42%. The growth with M14 melanoma is 18.3%.

For the molecule `O=C1CC(Sc2n[nH]c(-c3ccncc3)n2)C(=O)N1c1ccc(Br)cc1` (configuration not stated), the growth with NCI-H23 lung was 104%; with NCI-H226 lung, 117%; with NCI-H322M lung, 104%; in the experiment with HOP-62 NSCLC, 98.9%; in the experiment on NCI-H460 lung, 117%; in the experiment with NCI-H522 lung, -33.6% (active). For the same molecule, the growth in the experiment with A549/ATCC NSCLC is 106%; in the experiment on 786-0 renal it was 106%; in the experiment on COLO 205 colon it was 116%; in the experiment on DU-145 prostate it was 117%; in the experiment with K-562 leukemia, 88.5%; in the experiment on MALME-3M melanoma, 104%. Besides, the growth in the experiment with MDA-MB-231 breast is 99%; in the experiment on RXF 393 renal, 137%; in the experiment on SF-268 CNS, 117%; with SF-295 CNS it was 107%; in the experiment on SF-539 CNS it was 102%; in the experiment with UACC-257 melanoma, 105%. The growth in the experiment with M14 melanoma was 115%.

Regarding `OCC1(CCCc2ccccc2)CCCN(c2nccc3ccccc23)C1` (configuration not stated), the growth in the experiment with NCI-H23 lung is 14.9%; in the experiment with NCI-H226 lung, 37.7%; in the experiment on NCI-H322M lung, 82.5%; in the experiment with HOP-62 NSCLC, 72.6%; with NCI-H460 lung, 34%; in the experiment on NCI-H522 lung, 22.9%. Also, the growth in the experiment on A549/ATCC NSCLC is 39.7%; in the experiment on 786-0 renal, 45.4%; in the experiment on COLO 205 colon, 10.4%; in the experiment with DU-145 prostate, 68.3%; in the experiment with K-562 leukemia, 18.6%; in the experiment with MALME-3M melanoma it was 24.8%. Besides, the growth in the experiment with MDA-MB-231 breast is 52.1%; in the experiment on RXF 393 renal, 61.1%; in the experiment on SF-268 CNS, 61.8%; with SF-295 CNS, 17%; with SF-539 CNS, 43.1%; with UACC-257 melanoma it was 10.6%. For the same molecule, the growth in the experiment with M14 melanoma was 8.76% (active).

`COc1ccc(-c2ccc(SCC(=O)Nc3ccc(S(N)(=O)=O)cc3Br)nn2)cc1`: the growth in the experiment with NCI-H23 lung is 77.4%; in the experiment on NCI-H226 lung, 52.9%; in the experiment on NCI-H322M lung, 84.5%; with HOP-62 NSCLC it was -9.99% (active); with NCI-H460 lung it was 70.2%; with NCI-H522 lung, 37.2%. Also, the growth in the experiment on A549/ATCC NSCLC was 64.4%; in the experiment with 786-0 renal it was 33.8%; in the experiment on COLO 205 colon it was 115%; in the experiment on DU-145 prostate, 72%; in the experiment with K-562 leukemia, 101%; in the experiment on MALME-3M melanoma it was 89.4%. The growth in the experiment with MDA-MB-231 breast was 85.1%; in the experiment on RXF 393 renal it was 89.2%; in the experiment with SF-268 CNS, 17.9%; with SF-295 CNS, 60.2%; in the experiment on SF-539 CNS, 42.9%; with UACC-257 melanoma it was 87.9%. Moreover, in the experiment on M14 melanoma, the growth is 101%.
